According to ChEMBL document CHEMBL1201862, “PubChem BioAssay data set” (2004):
Screen size: about 54,000 sequences; about 4,800 (8.9%) were called active. Cut-off read from the data, not from the text of the source: active = GI50 up to about 1.1 µM and inactive = higher. The list is a sample of the results. Results with a measured potency or affinity are listed apart.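 Cultured in 96-well plates, cells were exposed to test compound for 48 hours across five concentrations. GI50: concentration for 50% inhibition of growth.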

Tested on: RPMI-8226
Assay: NCI tumour cell line growth inhibition, 48 h

| Substance | GI50 [nM] |
| --- | --- |
| [Bis(aminomethyl)diethylsilane]tetrachloroplatinum(IV), CHEMBL2146203 | 1620 |
| [Bis(aminomethyl)pentamethylenesilane]tetrachloropaltinum(IV), CHEMBL2146204 | 4530 |
| [Bis(aminomethyl)tetramethylenesilane]dichloropaltinum(II), CHEMBL2146205 | 9860 |
| [Bis(aminomethyl)dimethylsilane]tetrachloroplatinum(IV), CHEMBL2146190 | 2110 |
| mu-(1,7-nanodiamine-N,N')bis-(cis-aminedichloroplatimum (II)), CHEMBL2146215 | 26200 |
| [Bis(aminomethyl)tetramethylenesilane]tetrachloropaltinum(IV), CHEMBL2146189 | 1100 |
| [Bis(aminomethyl)ethylmethylsilane]tetrachloroplatinum(IV), CHEMBL2146192 | 1320 |
| cis-Bis[[(trimethylsilyl)methyl]amino]tetrachloroplatinum(IV), CHEMBL2146191 | 1940 |
| [Bis(aminomethyl)pentamethylenesilane]dichloropaltinum(II), CHEMBL2146202 | 1920 |
| CISPLATIN, CHEMBL11359 | 4290 |
| [Bis(aminomethyl)dimethylsilane]dichloroplatinum (II), CHEMBL2146201 | 12200 |
